Data: PubChem BioAssay AID1159580 (chemical genetic matrix, 2015)
“And” between values parts separate entries of the source, which are not always exact repeats. Identical values can stand only once. Screen size: about 5,500 compounds; about 2,000 (36%) were called active. Inconclusive results (about 18%) are left out. No stated cut-off is given here; in the data, active means normalized growth mostly below about 0.91 (no sharp cut-off); inconclusive means no clear call, values can overlap the other calls; inactive means mostly above about 0.92. The list shows a part of the results.

Assay: chemical genetic growth profiling, strain panel (AID 1159580);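 further: tested at 20 µM; growth read once vehicle control cultures reached saturation at 30 °C; 1 = growth at the plate median or of vehicle wells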
Settings: S. cerevisiae deletion strains, growth OD

Measured: normalized growth

CCC(Cc1c(I)cc(I)c(N)c1I)C(=O)O (stereo not given)
1 (inactive) and 0.148 (active): locus YHR030C, strain SLT2, stronger effect = lower value
0.993 (inactive) and 0.112 (active): locus YJL095W, strain BCK1, stronger effect = lower value
active: locus YAL026C, strain drs2, stronger effect = lower value 0.889 | locus YBR009C, strain hhf1, stronger effect = lower value 0.861 | locus YCL011C, strain gbp2, stronger effect = lower value 0.905 | locus YCL069W, strain vba3, stronger effect = lower value 0.907 | locus YDR137W, strain rgp1, stronger effect = lower value 0.71 | locus YDR392W, strain spt3, stronger effect = lower value 0.711 | locus YHR079C, strain IRE1, stronger effect = lower value 0.135 | locus YJL164C, strain tpk1, stronger effect = lower value 0.903 | locus YJR066W, strain TOR1, stronger effect = lower value 0.0664
inactive: locus YAL013W, strain DEP1, stronger effect = lower value 0.979 | locus YAL021C, strain ccr4, stronger effect = lower value 0.934 | locus YAL030W, strain snc1, stronger effect = lower value 0.945 | locus YBL061C, strain skt5, stronger effect = lower value 0.955 | locus YBR021W, strain FUR4, stronger effect = lower value 1.03 | locus YBR023C, strain chs3, stronger effect = lower value 0.935 | locus YBR171W, strain sec66, stronger effect = lower value 0.921 | locus YBR229C, strain ROT2, stronger effect = lower value 0.989 | locus YBR231C, strain swc5, stronger effect = lower value 0.977 | locus YBR279W, strain paf1, stronger effect = lower value 0.945 | locus YCL016C, strain dcc1, stronger effect = lower value 0.934 | locus YCL029C, strain bik1, stronger effect = lower value 0.997 | locus YCR088W, strain abp1, stronger effect = lower value 0.935 | locus YDL005C, strain med2, stronger effect = lower value 0.95 | locus YDL035C, strain GPR1, stronger effect = lower value 1 | locus YDL040C, strain nat1, stronger effect = lower value 0.96 | locus YDL074C, strain BRE1, stronger effect = lower value 1.01 | locus YDL101C, strain DUN1, stronger effect = lower value 1.01 | locus YDL134C, strain PPH21, stronger effect = lower value 1.01 | locus YDL192W, strain arf1, stronger effect = lower value 0.997 | locus YDR001C, strain nth1, stronger effect = lower value 0.927 | locus YDR069C, strain doa4, stronger effect = lower value 0.951 | locus YDR101C, strain arx1, stronger effect = lower value 1 | locus YDR150W, strain NUM1, stronger effect = lower value 1.01 | locus YDR159W, strain sac3, stronger effect = lower value 0.895 | locus YDR162C, strain NBP2, stronger effect = lower value 0.982 | locus YDR195W, strain ref2 0.992 | locus YDR297W, strain sur2, stronger effect = lower value 0.954 | locus YDR318W, strain mcm21, stronger effect = lower value 1 | locus YDR334W, strain swr1, stronger effect = lower value 0.942 | locus YDR335W, strain msn5, stronger effect = lower value 0.947 | locus YDR388W, stronger effect = lower value 0.996 | locus YDR502C, strain sam2, stronger effect = lower value 0.991 | locus YEL003W, strain gim4, stronger effect = lower value 0.934 | locus YEL037C, strain rad23, stronger effect = lower value 0.947 | locus YEL061C, strain CIN8 (second series), stronger effect = lower value 0.942 | locus YEL061C, strain CIN8, stronger effect = lower value 0.994 | locus YER015W, strain faa2, stronger effect = lower value 0.977 | locus YER016W, strain bim1, stronger effect = lower value 0.927 | locus YER110C, stronger effect = lower value 1 | locus YER111C, strain swi4, stronger effect = lower value 0.925 | locus YER155C, strain BEM2 (second series), stronger effect = lower value 0.94 | locus YER155C, strain BEM2, stronger effect = lower value 1 | locus YER167W, strain BCK2, stronger effect = lower value 0.998 | locus YFR010W, strain ubp6, stronger effect = lower value 0.985 | locus YGL078C, strain dbp3, stronger effect = lower value 0.997 | locus YGL086W, strain mad1, stronger effect = lower value 0.986 | locus YGL167C, strain pmr1, stronger effect = lower value 0.928 | locus YGL173C, strain kem1, stronger effect = lower value 0.936 | locus YGL227W, strain vid30, stronger effect = lower value 0.949 | locus YGL240W, strain doc1, stronger effect = lower value 0.99 | locus YGL248W, strain PDE1, stronger effect = lower value 1 | locus YGL253W, strain hxk2, stronger effect = lower value 0.921 | locus YGR078C, strain PAC10, stronger effect = lower value 1.01 | locus YGR135W, strain pre9, stronger effect = lower value 1 | locus YGR229C, strain SMI1, stronger effect = lower value 1.02 | locus YGR252W, strain gcn5, stronger effect = lower value 1.04 | locus YHR013C, strain ard1, stronger effect = lower value 0.852 | locus YHR027C, strain rpn1, stronger effect = lower value 0.927 | locus YHR079C, strain IRE1 (second series), stronger effect = lower value 1 | locus YHR094C, strain hxt1, stronger effect = lower value 1 | locus YHR129C, strain ARP1, stronger effect = lower value 0.957 | locus YHR142W, strain chs7, stronger effect = lower value 0.912 | locus YHR200W, strain rpn10, stronger effect = lower value 1 | locus YIL066C, strain RNR3, stronger effect = lower value 1 | locus YIL073C, strain SPO22, stronger effect = lower value 1.04 | locus YIL125W, strain kgd1, stronger effect = lower value 0.992 | locus YIR030C, strain dcg1, stronger effect = lower value 0.996 | locus YJL092W, strain hpr5, stronger effect = lower value 0.942 | locus YJL095W, strain BCK1 (second series), stronger effect = lower value 0.959 | locus YJL115W, strain asf1, stronger effect = lower value 0.954 | locus YJL129C, strain trk1, stronger effect = lower value 0.931 | locus YJL134W, strain LCB3, stronger effect = lower value 1 | locus YJL154C, strain vps35, stronger effect = lower value 0.935 | locus YJL166W, strain qcr8, stronger effect = lower value 0.949 | locus YJL168C, strain set2, stronger effect = lower value 0.999 | locus YJL187C, strain SWE1 (second series), stronger effect = lower value 1.01 | locus YJR043C, strain POL32, stronger effect = lower value 1.03 | locus YJR075W, strain HOC1, stronger effect = lower value 1.02
